# Assay results: PubChem BioAssay
# Several values for one entry are separate records, joined by “and”; a condition that tells them apart may be missing. Equal entries are not always repeated. Records with an inconclusive call do not appear. Activity calls are given as the source filed them. Unless noted, no cut-off is given here; in the data, nearly all actives have AC50 up to about 26 µM.
# Columns and labels:
# [1] = EMT-state selective cytotoxicity in co-culture – imaging, PC-3E GFP, TEM4-18 mCherry, primary screen (AID 1345086;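 active = compounds killing one labelled cell type while sparing the other, by normalised counts and ratio limits, not self-fluorescent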;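 for all read-outs here: cells exposed to compound for 72 h before imaging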;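 for red/green cell ratio (normalised): normalised mesenchymal count divided by normalised epithelial count so high means epithelial killing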); details: PC-3E GFP / TEM4-18 mCherry co-culture, imaging cell counts, at 1 µM; for red/green cell ratio (normalised): actives lie on both sides, counts scaled to control wells, 1 = unselective
# [2] = viability loss with induced miR-34 in A549 – imaging, A549 dox-inducible miR-34, nuclei and caspase counts, primary screen (AID 1347080;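 active = compounds whose cell count with miR-34 switched on is under 0.7 times the count with it off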); details: A549 miR-34 inducible, Hoechst nuclei count, 48 h
# [3] = P. berghei load reduction in hepatocytes – cell-based, HepG2, luciferase luminescence, HepG2 viability, primary screen (AID 624349; in the data active = parasite load remaining mostly below about 12%, no sharp cut-off; inactive = mostly above about 10%;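 note: 100% = mean of DMSO negative control wells on the same plate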); details: P. berghei liver stage in HepG2, luciferase luminescence, concentration not given here; parasite load remaining: stronger effect = lower value; viability: measured here: HepG2 viability without parasites
# [4] = viability loss in pontine glioma line – cell-based, SU-DIPG-XVII, MIPE5.0, CellTiter-Glo, qHTS, dose response (AID 1347060); details: CellTiter-Glo ATP luminescence;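 for AC50: cells exposed to compound for 48 hours before viability readout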
# [5] = viability loss in pontine glioma line – cell-based, SU-DIPG-XIII, MIPE4.0, CellTiter-Glo, qHTS, dose response (AID 1347061; cut-off not given, nearly all actives have AC50 up to about 37 µM;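 note: cells exposed to compound for 48 hours before readout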); details: CellTiter-Glo ATP luminescence
# [6] = viability loss in pontine glioma line – cell-based, JHH-DIPG-1, MIPE4.0, CellTiter-Glo, qHTS, dose response (AID 1347062; cut-off not given, nearly all actives have AC50 up to about 27 µM;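 for AC50: cells exposed to compound for two days before readout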); details: JHH-DIPG-1 viability, CellTiter-Glo ATP luminescence
# [7] = viability loss in pontine glioma line – cell-based, SU-DIPG-XIII, MIPE5.0, CellTiter-Glo, qHTS, dose response (AID 1347064; cut-off not given, nearly all actives have AC50 up to about 23 µM;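 for AC50: cells exposed to compound for 48 hours before the viability read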); details: CellTiter-Glo ATP luminescence
# [8] = viability loss in pontine glioma line – cell-based, SU-DIPG-XXV, MIPE5.0, CellTiter-Glo, qHTS, dose response (AID 1347065); details: CellTiter-Glo ATP luminescence;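 note: cells exposed to compound for 48 hours before ATP readout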
# [9] = growth inhibition of DIPG cells – cell-based, MIPE4.0 library, CellTiter-Glo luminescence, qHTS (AID 1347066; cut-off not given, nearly all actives have AC50 up to about 30 µM;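 note: cells exposed to compound for 48 hours before readout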); details: SU-DIPG-VI viability, CellTiter-Glo ATP luminescence
# [10] = JHH-DIPG-1 glioma cell viability, MIPE5.0 library, CellTiter-Glo luminescence, qHTS (AID 1347067); details: JHH-DIPG-1 glioma viability, CellTiter-Glo ATP luminescence;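 note: cells exposed to compound for 48 hours before readout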
# [11] = viability loss in pontine glioma line – cell-based, SU-DIPG-IV, MIPE4.0, CellTiter-Glo, qHTS, dose response (AID 1347063; cut-off not given, nearly all actives have AC50 up to about 30 µM;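 note: compound exposure lasted 48 hours before the viability readout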); details: CellTiter-Glo ATP luminescence
# [12] = growth inhibition of DIPG cells – cell-based, MIPE5.0 library, qHTS (AID 1347068; cut-off not given, nearly all actives have IC50 up to about 30 µM;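 for IC50: cells exposed to compound for 48 hours before viability readout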); details: SU-DIPG-XXV viability
# [13] = biological target: NAD(+) hydrolase SARM1 (Homo sapiens) (UniProt Q6SZW1); assay: blocking NAD cleavage by SARM1 SAM-TIR – cell lysate, NAD-Glo luminescence (AID 1508614;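 active = compound whose remaining NAD level is above about 45 nM, limit read from the data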;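 note: higher remaining NAD means stronger inhibition of SARM1 NADase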); details: SAM-TIR HEK293T lysate NADase, at 1 µM, stronger effect = higher value
# Chain of NAD(+) hydrolase SARM1 (Homo sapiens) (Q6SZW1 whole entry, looked up): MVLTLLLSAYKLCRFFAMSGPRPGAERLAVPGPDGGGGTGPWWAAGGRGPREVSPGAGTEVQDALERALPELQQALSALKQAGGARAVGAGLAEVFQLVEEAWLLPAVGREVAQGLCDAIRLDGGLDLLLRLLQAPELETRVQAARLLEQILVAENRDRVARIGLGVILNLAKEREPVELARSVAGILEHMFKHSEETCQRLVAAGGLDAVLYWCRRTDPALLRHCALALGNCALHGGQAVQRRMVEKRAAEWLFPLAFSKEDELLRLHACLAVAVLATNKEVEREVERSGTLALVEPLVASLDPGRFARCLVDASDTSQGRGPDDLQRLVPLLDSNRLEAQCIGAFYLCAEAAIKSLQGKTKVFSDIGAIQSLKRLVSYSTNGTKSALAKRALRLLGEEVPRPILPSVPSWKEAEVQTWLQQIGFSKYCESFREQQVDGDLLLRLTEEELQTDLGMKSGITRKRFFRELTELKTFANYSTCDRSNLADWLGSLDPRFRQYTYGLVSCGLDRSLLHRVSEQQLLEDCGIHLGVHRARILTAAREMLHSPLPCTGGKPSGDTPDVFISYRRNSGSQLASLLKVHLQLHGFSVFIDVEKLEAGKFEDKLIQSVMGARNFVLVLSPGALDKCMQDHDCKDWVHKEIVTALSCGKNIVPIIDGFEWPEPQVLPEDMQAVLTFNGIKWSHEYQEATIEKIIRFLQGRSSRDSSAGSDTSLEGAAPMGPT
# [14] = measured here: epithelial PC-3E GFP cell survival
# [15] = measured here: mesenchymal TEM4-18 mCherry cell survival
# [16] = stronger effect = lower value, cell number ratio, induced over uninduced
# [17] = measured here: relative caspase fold change +Dox/-Dox
# [18] = measured here: total cells with miR-34 induction, stronger effect = lower value
# [19] = measured here: total cells without miR-34 induction
structure (smiles),measurement,setting,value
C=C(C)C1CC=C(C)CC1 (configuration not stated),red/green cell ratio (normalised),[1],0.93 (inactive)
same,normalised cell number,[1]; [14],1.03
same,normalised cell number,[1]; [15],0.96
same,fold change,[2]; [16],0.884 (inactive)
same,fold change,[2]; [17],1.07
same,cell count,[2]; [18],8150
same,cell count,[2]; [19],9220
Cc1cc2nc3c(=O)[nH]c(=O)nc-3n(CC(O)C(O)C(O)CO)c2cc1C (configuration not stated),parasite load remaining,[3],149% (inactive) and 66% (inactive) and 85.7% (inactive)
same,viability,[3],87.6% and 75.7% and 118%
same,red/green cell ratio (normalised),[1],0.96 (inactive)
same,normalised cell number,[1]; [14],1.14
same,normalised cell number,[1]; [15],1.1
same,outcome,[4],inactive
same,outcome,[5],inactive
same,outcome,[6],inactive
same,outcome,[7],inactive
same,outcome,[8],inactive
same,outcome,[9],inactive
same,outcome,[10],inactive
same,fold change,[2]; [16],0.948 (inactive)
same,fold change,[2]; [17],3.38
same,cell count,[2]; [18],12400
same,cell count,[2]; [19],13100
CC(=O)NC(CS)C(=O)O (configuration not stated),red/green cell ratio (normalised),[1],1.09 (inactive)
same,normalised cell number,[1]; [14],1.24
same,normalised cell number,[1]; [15],1.36
same,outcome,[4],inactive
same,outcome,[5],inactive
same,outcome,[6],inactive
same,outcome,[11],inactive
same,outcome,[8],inactive
same,outcome,[9],inactive
same,outcome,[10],inactive
same,outcome,[12],inactive
CC(C)C(C)/C=C/C(C)C1CCC2C3=CC=C4CC(O)CCC4(C)C3CCC21C (configuration not stated),red/green cell ratio (normalised),[1],0.85 (inactive)
same,normalised cell number,[1]; [14],1
same,normalised cell number,[1]; [15],0.85
same,outcome,[4],inactive
same,outcome,[6],inactive
same,outcome,[11],inactive
same,outcome,[7],inactive
same,outcome,[8],inactive
same,outcome,[9],inactive
same,outcome,[10],inactive
same,outcome,[12],inactive
COc1ccc2nc3cc(Cl)ccc3c(Nc3cc(CN4CCCC4)c(O)c(CN4CCCC4)c3)c2n1,red/green cell ratio (normalised),[1],1.19 (inactive)
same,normalised cell number,[1]; [14],0.83
same,normalised cell number,[1]; [15],0.98
same,AC50,[4],9.34 µM (active)
same,outcome,[5],inactive
same,AC50,[6],20.9 µM (active)
same,AC50,[7],13.2 µM (active)
same,AC50,[8],7.42 µM (active)
same,outcome,[9],inactive
same,AC50,[10],11.8 µM (active)
same,IC50,[12],10.5 µM (active)
same,fold change,[2]; [16],1.01 (inactive)
same,fold change,[2]; [17],0.832
same,cell count,[2]; [18],2320
same,cell count,[2]; [19],2290
same,remaining NAD,[13],10 nM (inactive)
COC(=O)/C=C/C(=O)OC,red/green cell ratio (normalised),[1],1.23 (inactive)
same,normalised cell number,[1]; [14],0.84
same,normalised cell number,[1]; [15],1.04
same,outcome,[4],inactive
same,AC50,[5],14.8 µM (active)
same,AC50,[11],0.935 µM (active)
same,outcome,[7],inactive
same,outcome,[8],inactive
same,outcome,[9],inactive
same,outcome,[10],inactive
same,outcome,[12],inactive
same,fold change,[2]; [16],0.976 (inactive)
same,fold change,[2]; [17],1.01
same,cell count,[2]; [18],7550
same,cell count,[2]; [19],7740
same,remaining NAD,[13],10 nM (inactive)
